Experimental findings from PubChem BioAssay AID588832 (Broad Institute, 2011) are described below.

Fewer than 10 of roughly 8,000 compounds were called active. These entries were drawn from the full list. Values without a mark were called inactive. No rule for the calls is given here.

For this experiment, the system named is hedgehog, isoform A (Drosophila melanogaster). Nature of the experiment: Drosophila hedgehog isoform A inhibitors, primary screen, biochemical, plate reader, single concentration (AID 588832).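 Also: 0% = neutral control wells and 100% = positive control wells.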 The note with it: Biochemical plate reader assay, at 30.3 µM, active compounds read high.
By inhibition is commonly meant the drop in the measured response relative to a control, in per cent. On to `COc1cccc(-c2nc(C(=O)NCC3CCCO3)cc3c2[nH]c2ccccc23)c1` (stereo unspecified), for which the inhibition is 0.0615%.
As to `O=C(CCC(=O)N1CCOc2ccccc21)N1CCOCC1`, the inhibition was 9.62%.
Take `Cc1ccc2c(c1)N(C(=O)CCC(=O)NCCCN1CCOCC1)CC(C)O2` (stereo unspecified): the inhibition is 7.08%.
Consider `Cc1cc2ccccc2n1CCNC(=O)C(C)(C)C`, for which the inhibition is 57.3% (active).
As for `CCc1ccccc1NC(=O)c1cc(S(=O)(=O)N2CCc3ccccc32)cn1C`, the inhibition was 5.06%.
For the molecule `CCc1cccc(NC2c3ccccc3C(=O)N2c2ccc(C)cn2)c1` (stereo unspecified), the inhibition is 5.06%.
As for `O=c1c2nnn(-c3ccccc3)c2ncn1C/C=C/c1ccccc1`, the inhibition was 6.96%.
The figure for `CCN1C(=O)c2ccccc2S(=O)c2ccc(C(=O)NCCCN3CCCC3=O)cc21` (stereo unspecified) is -4.3%; for `COc1ccc(Cl)cc1N1C(=O)C2CCCN2C1c1ccc(F)c(F)c1` (stereo unspecified) it is 14.9%; for `COc1ccc(-c2cc(=O)oc3c(C)c(OC(C)C(=O)NCc4ccccn4)ccc23)cc1` (stereo unspecified) it is 4.89%.
For `CC(=O)c1ccc(NC(=O)CCS(=O)(=O)c2ccc3c(c2)n(C)c(=O)c(=O)n3C)cc1`, the inhibition was 1.81%.
Regarding `COc1ccccc1NC(=O)NCCCN1CCN(c2cccc(Cl)c2)CC1`, the inhibition is -5.49%.
For `CCOc1ccc(NC(=O)c2cccc(NC3=NC4CS(=O)(=O)CC4S3)c2)cc1` (stereo unspecified), the inhibition is 5.12%.
In the case of `COc1ccc(NC(=O)c2cc(S(=O)(=O)N3CCc4ccccc43)cn2C)cc1`, the inhibition is -3.51%.
To `CCc1nn(CC(=O)N2CCN(C)CC2)c(=O)c2cccn12` belongs 5.06%.
The figure for `O=C1C=CC2=C3c4cc(O)c(O)cc4CC3(O)COC2=C1O` (stereo unspecified) is 70.4% (active); for `O=C(O)c1cccc(N2C(=O)C3CC=C(Cl)CC3C2=O)c1` (stereo unspecified) it is 14.9%; for `COc1ccc(S(=O)(=O)Cc2ccc(C(=O)NC3CCCC3)o2)cc1` it is 8.33%.
With `COc1ccc(-c2cc(=O)oc3cc(OC(C)C(=O)NCc4ccccn4)ccc23)cc1` (stereo unspecified), the inhibition was 7.02%.
`Cc1ccc(Cl)cc1N1CCN(C(=O)COc2ccc(S(=O)(=O)NC(C)C)cc2)CC1`: the inhibition is 7.28%.
Turning to `O=C1C=C(O)c2c(O)cc(O)c(O)c2C1=O`, the inhibition is 93.1% (active).
Turning to `O=C(COC(=O)C1CC(=O)N(C2CCCCC2)C1)c1ccc(F)cc1` (stereo unspecified), the inhibition is 15%.
Consider `C[C@H](NC(=O)[C@H]1N2C(=O)c3ccccc3C2SC1(C)C)C(=O)N1CCC[C@H]1CO` (stereo partly specified), for which the inhibition is 1.72%.
To `O=c1cc(-c2ccc(O)cc2)oc2c(O)c(O)c(O)c(O)c12` belongs 89.5% (active).
To `CCCc1cc(=O)oc2cc(OC(C)C(=O)NCC3CCC(C(=O)O)CC3)c(Cl)cc12` (stereo unspecified) belongs 7.18%; to `Cc1c(C(=O)NNc2cc(=O)n(C)c(=O)n2C)cccc1[N+](=O)[O-]`, 1.72%.
`O=C(COc1ccc2c(-c3ccccc3)cc(=O)oc2c1)N1C[C@H]2C[C@@H](C1)c1cccc(=O)n1C2`: the inhibition was 1.72%.
Turning to `CC(C)COC(=O)C1C2C=CC3(CN(C4CCCC4)C(=O)C13)O2` (stereo unspecified), the inhibition is 8.33%.
`Nc1nc2n(n1)C(c1cccc(Br)c1)CC(c1ccc(F)cc1)N2` (stereo unspecified): the inhibition was 23.4%.
Turning to `Cc1cc(Nc2cccc(F)c2)n2nc(C)nc2n1`, the inhibition was -2.57%.
Regarding `COc1cc(-c2cc(=O)c3c(O)c(OC)c(OC)c(OC)c3o2)cc(OC)c1OC`, the inhibition is 3.45%.
With `CC(=O)NCCn1c(C)cc2ccccc21`, the inhibition is 0%.
In the case of `CCn1c(C(=O)N2CCC(C(=O)NCc3ccc4c(c3)OCO4)CC2)cc2sccc21`, the inhibition was 8.81%.
In the case of `C[C@@H]1Cc2c(O)c(O)cc(O)c2C(=O)O1`, the inhibition was 4.89%.
As for `CCC1=Nc2cc(C(=O)O)ccc2Sc2ccccc21`, the inhibition was 1.79%.
Consider `O=C(Nc1ccccc1)N1CCC(n2c(=O)[nH]c3ccccc32)CC1`, for which the inhibition is 11.9%.
As for `Cc1c(S(=O)(=O)Nc2cccc(Cl)c2)c(=O)n(C)c(=O)n1C`, the inhibition was 0.909%.
For `Cc1ccc(S(=O)(=O)Nc2ccc(O)c3ncccc23)cc1`, the inhibition was 64.4% (active).
As for `Cc1cc2ccccc2n1CCNC(=O)C(C)C`, the inhibition is 5.17%.
`COCCNC(=O)CS(=O)Cc1nc(-c2ccc(Cl)cc2)oc1C` (stereo unspecified): the inhibition was -2.73%.
To `CC(=O)Nc1cccc(NS(=O)(=O)c2cn(C)c(=O)n(C)c2=O)c1` belongs 3.85%; to `Cc1cc(C)n2nc(S(=O)(=O)N(C)c3ccccc3)nc2n1`, 6.52%.
Regarding `Cc1ccc(Cl)cc1N1CCN(C(=O)C2CCN(c3nnc(-n4cccc4)s3)CC2)CC1`, the inhibition was 15.4%.
To `COc1ccc(C(=O)NCc2ccc3c(c2)cc(C)n3C)cc1` belongs 5.23%; to `Cn1cccc1Cc1nnc(SCC(=O)Nc2ccccc2F)n1-c1ccc(F)cc1`, 8.33%.
As to `C=CCn1cc(C(=O)NCCCOC)c(=O)c2cc(S(=O)(=O)N3CCC(C)CC3)ccc21`, the inhibition is 25%.
With `COc1ccc(CNC(=O)COc2cc3c(c4oc(=O)cc(C)c24)CCC(C)(C)O3)cc1OC`, the inhibition is 5.12%.
In the case of `NC(=O)c1c(NC(=O)c2c(F)cccc2F)sc2c1CCN(Cc1ccccc1)C2`, the inhibition is 0%.
With `COc1ccc(CNS(=O)(=O)c2cc3c(cc2Cl)NC(=O)CO3)cc1`, the inhibition is 7.24%.
The figure for `O=C(NCCCN1CCOCC1)c1ccccc1N1C(=O)[C@@H]2Cc3c([nH]c4ccccc34)C(c3cccc(Cl)c3)N2C1=O` (stereo partly specified) is 0%; for `Nc1nonc1-n1nnc(C(=O)N/N=C/c2ccc(O)cc2)c1CN1CCCCCC1` it is -1.79%.
As for `CCCCC(NC(C)=O)c1nc2ccccc2[nH]1` (stereo unspecified), the inhibition was 5.42%.
As to `Cc1cc(C)n2c(SCC(=O)Nc3ccccc3)nnc2n1`, the inhibition is -12.9%.
As to `COC(=O)C(N)CCCCN` (stereo unspecified), the inhibition was 3.45%.
Regarding `O=C(CSc1nc2c(c(=O)n1-c1ccccc1)SCC2)N1CCN(c2ccccc2)CC1`, the inhibition is 5.23%.
To `O=C(NCCN1CCCC1)c1ccc2c(c1)N(Cc1ccc(F)cc1)C(=O)c1ccccc1S2=O` (stereo unspecified) belongs 0.909%; to `CCc1ccc(NC(=O)CSc2nnc(Cn3c(=O)sc4ccccc43)n2C)cc1`, 16.7%; to `Cc1c(C)c2c(OCC(=O)N[C@@H](Cc3ccccc3)C(=O)O)cc3c(c2oc1=O)CCC(C)(C)O3`, -1.79%.
Take `CCOC(=O)N1CCN(c2cc(=O)n(-c3ccc(Br)cc3)c(=O)[nH]2)CC1`: the inhibition was 6.78%.
The figure for `Cc1cnc(NC(=O)CSc2nnc(COc3c(C)cccc3C)o2)s1` is 10%; for `Cc1cc2c(cc(C(=O)N3CCC(C(=O)N4CCCC4)CC3)n2Cc2c(F)cccc2Cl)o1` it is 6.84%; for `Cn1c(C(=O)NCCN2CCc3ccccc3C2)cc2c(=O)n(C)c3ccccc3c21` it is 20.8%.
To `COc1ccc(-n2c(Cc3cccn3C)nnc2SCC(=O)Nc2ccccc2OC)cc1` belongs 5%; to `O=c1ccc2cc(S(=O)(=O)N3CCN(c4ccccc4F)CC3)ccc2[nH]1`, -3.85%.
Take `COc1cc2c(cc1OC)CN(C(=O)c1ccc3[nH]c(C)c(C)c3c1)CC2`: the inhibition is 8.74%.
The figure for `Cc1ccc(C)c(N2CCN(C(=O)c3ccc4c(=O)n5c(nc4c3)CCCCC5)CC2)c1` is -12.9%.
For `O=C(c1cnn(-c2ccccc2)c1-n1cccc1)N1CCN(C2CCCCC2)CC1`, the inhibition was 9.55%.
For the molecule `CC1CC(=O)c2c(cc3c(-c4c(O)cc(O)c5c(O)c6c(cc45)OC(C)CC6=O)c(O)cc(O)c3c2O)O1` (stereo unspecified), the inhibition was 6.56%.
`Cc1cc(NC(=O)c2noc3c2CCc2ccccc2-3)n(-c2ccccc2)n1`: the inhibition is 3.64%.
For `Cc1cc2cc(CNS(=O)(=O)c3ccccc3)ccc2n1C`, the inhibition is 7.14%.
With `COc1cc(OC)cc(C(=O)OCn2nnc3ccccc3c2=O)c1`, the inhibition was 0%.
The figure for `O=C(CN1CCOc2ccccc21)NC1CCCCCCC1` is 25%.
With `Cc1nc2sc(C(c3ccccc3)N3CCN(C)CC3)c(O)n2n1` (stereo unspecified), the inhibition was 14.5%.
The figure for `COC(=O)C1=C(C)Nc2ccc(C)cc2S1` is 0%.
As for `CC(NC(=O)c1ccc(NC2=NC3CS(=O)(=O)CC3S2)cc1)c1ccccc1` (stereo unspecified), the inhibition was 5.06%.
To `CCOc1ccc(NC(=O)CS(=O)(=O)c2cn(C)c3ccccc23)cc1` belongs 7.96%; to `COc1ccc(Cc2nc(-c3ccc(Br)o3)no2)cc1OC`, 33.3%; to `CC1Cc2nc(SCC(=O)N3CCCc4ccccc43)n(C)c(=O)c2S1` (stereo unspecified), 0%.
The figure for `O=C1C=C(O)c2cccc(O)c2C1=O` is 9.84%; for `COc1cc2cccc(OC)c(=O)c2c(OC)c1OC` it is -1.79%.
As for `Cc1ccc(S(=O)(=O)Nc2ccccc2C(=O)Nc2sccc2C(=O)NN(C)C)cc1`, the inhibition was 7.69%.
With `O=C(Nc1ccc(F)cc1F)C1CCN(c2ncnc3c2sc2cccc(F)c23)CC1`, the inhibition was 7.02%.
Turning to `CCCn1c(CN2CCCCC2C)nc2c1c(=O)n(C)c(=O)n2C` (stereo unspecified), the inhibition was 3.57%.
On to `Cc1cccc(NC(=O)CSc2nc3ccccc3nc2N2CC(C)OC(C)C2)c1` (stereo unspecified), for which the inhibition was 3.85%.
For the molecule `CCCNC(=O)CS(=O)(=O)Cc1nc(-c2ccccc2C)oc1C`, the inhibition was 24.1%.
For `CC1(C)Cc2c(C#N)c(NC3CCCCC3)nc(-c3ccco3)c2CO1`, the inhibition was 3.64%.
Take `CCOc1ccc(CC(=O)NCc2ccc3c(c2)cc(C)n3C)cc1`: the inhibition is 3.85%.
As for `Cn1c(=O)cc(N2CCc3ccccc32)[nH]c1=O`, the inhibition is 1.79%.
As to `COc1ccccc1CNC(=O)[C@H](Cc1c[nH]c2ccccc12)NC(=O)[C@@H]1Cc2ccccc2CN1`, the inhibition was 3.6%.
Consider `CCCNC(=O)C1=C(C)C(=O)OC12CCC(C)CC2` (stereo unspecified), for which the inhibition is 9.55%.
Regarding `O=C(NCc1ccco1)C(=O)NCC1OCCN1S(=O)(=O)c1ccccc1` (stereo unspecified), the inhibition was 7.69%.
